According to PubChem BioAssay AID651812 (National Center for Advancing Translational Sciences (NCATS), 2012):
Among all 2,100 compounds or so, about 650 (31%) were called active. About 16% were inconclusive and are not listed. Calls follow the shape of the dose curve; as a rule, active = well fitted inhibition curve with a large enough effect; inconclusive = small, poorly fitted or top-dose-only effect; inactive = flat fitted curve, though single readings scatter. The list shows a part of the results. Entries that show only a call come without a potency.

Assay: qHTS for inhibitors of Vif-A3G interactions: Cherry picks; also: nearly all actives have a fitted effect of over 80% in size
Conditions: HeLa A3G-eYFP + Vif (tagged APOBEC3G with the HIV-1 protein that degrades it), 24 h; Potency: eYFP fluorescence increase; series mostly up to 36.9 µM
In short: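 HeLa cells stably expressing A3G-eYFP and Vif, cultured overnight then exposed to compounds at several concentrations for 24 hours at 37 C, 5% CO2; cellular yellow fluorescence (488 nm ex, 500-530 nm em) imaged on Acumen, MG132 positive control.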
Potency is read from the fitted curve at half-maximal effect.

Compound	Potency
CCOC(=O)COn1c(=O)c(-c2ccc(Br)cc2)[n+]([O-])c2ccccc21	inactive
CC(C)c1ccc(C(=O)NCCCNC(=O)c2cnccn2)cc1	inactive
Nc1c(C(=O)Nc2nccs2)sc2nc(-c3cccs3)cc(C(F)(F)F)c12	14 µM (active)
O=c1[nH]c2ccccc2nc1/C=C/c1ccc(F)cc1	14 µM (active)
COc1cc(/C=C2\SC(=S)N(NC(=O)c3ccc(O)c(OC)c3)C2=O)ccc1O	13 µM (active)
CN(/N=C/c1ccc(N(C)C)cc1)C1=NS(=O)(=O)c2ccccc21	17.7 µM (active)
COCCNC(=S)N/N=C(\C)c1ccccc1O	inactive
CN1/C(=C\C=C(/C#N)C(=O)Nc2ccccc2F)C(C)(C)c2ccccc21	9.2 µM (active)
Nc1c(C(=O)Nc2ccc(F)cc2)sc2nc(-c3cccs3)cc(C(F)(F)F)c12	1.84 µM (active)
COc1cc(/C=C2/SC(=S)N(Cc3ccccc3)C2=O)cc(OC)c1O	inactive
CCN(CC)c1ccc(/C=C2\SC(N)=NC2=O)cc1	inactive
CCCn1c(CN2CCN(C(=O)OCC)CC2)nc2cc(NC(=O)C(C)C)ccc21	inactive
Nc1c(C(=O)Nc2ccccc2F)sc2nc(-c3ccco3)ccc12	23.1 µM (active)
O=C(O)c1ccc(NS(=O)(=O)c2cccc(C(=O)Nc3ccccc3[N+](=O)[O-])c2)cc1	inactive
COc1cc(C2Oc3ccccc3C=C2[N+](=O)[O-])cc(OC)c1OC (stereo unspecified)	inactive
O=[N+]([O-])c1ccccc1C=NNC(=S)NN=Cc1ccccc1[N+](=O)[O-]	inactive
COc1ccccc1NC(=O)c1oc2ccccc2c1NC(=O)c1cccc(OC)c1OC	inactive
CCN(C)c1ccc(/C=C/c2ccnc3ccccc23)cc1	20.6 µM (active)
Cc1cccc2cc3c(N)c(C(=O)N4CCc5ccccc54)sc3nc12	8.2 µM (active)
Cc1ccc(NC(=O)c2c(C)nc3sc(C(=O)NC4CCCC4)c(N)c3c2-c2ccco2)c(C)c1	20.6 µM (active)
C/C(=N/Nc1ccc([N+](=O)[O-])cc1)c1c[nH]c2ccccc12	8.2 µM (active)
Cc1nc(-c2ccc(Cl)cc2)sc1C(=O)NN	inactive

Compound	Potency
CCCOC(=O)/C(=C\c1ccc([N+](=O)[O-])o1)NC(=O)c1ccccc1	inactive
Cc1cccc(C)c1OCC(=O)N/N=C/c1ccc2c(c1)OCO2	inactive
CSc1nc2ccccc2cc1/C=C(\C#N)c1ccccc1	inactive
CN(C)c1ccc(/C=C(/C#N)C(=O)NCc2ccccc2)o1	14.6 µM (active)
COc1ccc2nc(NC(=S)NC(=O)c3ccco3)sc2c1	inactive
COc1ccccc1NC(=O)Cc1ccc(-c2ccccc2)cc1	inactive
N#CC1=C2SCC(O)(c3ccccc3)N2C(=O)CC1c1ccccc1 (stereo unspecified)	inactive
Cc1ccc(NC(=O)/C=C/c2ccc([N+](=O)[O-])s2)cc1	7.31 µM (active)
O=S(=O)([N-]c1nc2ccccc2nc1-[n+]1ccc(-c2ccncc2)cc1)c1ccccc1	inactive
CCOc1c(Cl)cc(/C=N/NC(N)=S)cc1OC	inactive
COc1ccccc1N1CCN(C(=O)c2cc(=O)c3cc(C)ccc3o2)CC1	inactive
N#CC1=C(N)Oc2ccc3ccc(O)cc3c2C1c1ccsc1 (stereo unspecified)	inactive
CN(C)c1ccc(/C=C2/C[N+](C)(C)C/C(=C/c3ccc(N(C)C)cc3)C2=O)cc1	9.2 µM (active)
CCC(C)Sc1cccc(-c2nc3cc(C)ccn3c2NC2CCCCC2)c1 (stereo unspecified)	inactive
O=c1c2ccccc2nc(/C=C/c2ccc([N+](=O)[O-])o2)n1CCCO	18.4 µM (active)
Cc1ccc2c(CC(=O)NCc3ccco3)coc2c1C	inactive
NC(=O)c1c(Nc2nc3c(F)cccc3s2)sc2c1CCCC2	inactive
O=C1/C(=C/c2ccc(N3CCCC3)cc2)NC(=S)N1C1CC1	3.66 µM (active)
COc1cc2c(c(OC)c1OC)-c1ccc(N(C)CC(OC)OC)c(=O)cc1[C@@H](NC(C)=O)CC2	inactive
CCS(=O)(=O)N1CCc2cc(C(=O)N3CCN(c4cccc(C(F)(F)F)c4)CC3)ccc21	inactive
CC(=O)c1cccc(-c2ccnc3c2CC(C(=O)Nc2ccc(Cl)cc2)O3)c1 (stereo unspecified)	inactive
COc1ccc(NC(=O)N(Cc2cc3ccc(OC)cc3[nH]c2=O)CC2CCCO2)cc1 (stereo unspecified)	inactive

Compound	Potency
COc1ccc(/C=N/NC(=O)c2[nH]nc3c2CCc2ccccc2-3)cc1OC	inactive
COc1cc2ccccc2cc1C(=O)N/N=C/c1cccnc1	inactive
O=C(NCc1ccccc1)C1Cc2c(-c3ccc(Cl)cc3)ccnc2O1 (stereo unspecified)	inactive
Cn1c(=O)c2c(nc(NC3CCCC3)n2C)n(C)c1=O	inactive
CC1Sc2ccc(C(=O)NCc3ccccn3)cc2NC1=O (stereo unspecified)	inactive
COc1ccc(-c2coc3cc4oc(=O)cc(-c5ccccc5)c4cc23)cc1F	inactive
COc1ccc(C(=O)Nc2ccc3c(c2)N(C)C(=O)c2ccccc2S3)cc1OC	inactive
Cn1cc(/C=C/c2ccnc3ccccc23)c2ccccc21	23.1 µM (active)
C=CCN1C(=O)/C(=C2/Sc3ccc(OC)cc3N2CC)SC1=S	14.6 µM (active)
C=CCN1C(=O)c2ccc(C(=O)N(CC(C)C)c3c(N)n(CCCC)c(=O)[nH]c3=O)cc2C1=O	inactive
O=c1[nH]cnc2n[nH]nc12	inactive
Cc1cc(C)c(S(=O)(=O)N2CCCCC2CCNC(=O)C(=O)NCc2ccco2)c(C)c1 (stereo unspecified)	inactive
O=C1N/C(=N\N=C\c2ccco2)SC1Cc1ccccc1[N+](=O)[O-] (stereo unspecified)	inactive
COc1cc(C(=O)OCC(=O)Nc2ccc(N3CCOCC3)cc2)ccc1OCC(C)C	inactive
COc1ccccc1Nc1nnc(SCC2CCCCO2)s1 (stereo unspecified)	inactive
O=C(NCc1cccc(C(F)(F)F)c1)c1cccc2c1C(=O)c1ccc(N3CCC(Cc4ccccc4)CC3)cc1S2(=O)=O	18.4 µM (active)
CN(C)c1ccc(/C=C/c2ccnc3ccc(N)cc23)cc1	18.4 µM (active)
O=S(=O)(Nc1nc2ccccc2nc1OCC(F)(F)F)c1cccs1	inactive
COc1ccc(-n2nnnc2-c2ccccc2)cc1	inactive
COc1ccc(NC(=O)c2ccc(NC(=O)C(C)C)cc2)c([N+](=O)[O-])c1	10.3 µM (active)
CCOC(=O)c1c(Nc2ccc(Cl)cc2)sc(/C=C2\C=Nc3ccccc32)c1O	13 µM (active)
COc1cc(C2c3cc4c(cc3OC(C)(N3CCCC3)C2C)OCO4)cc(OC)c1OC (stereo unspecified)	inactive
